For 21 compounds, outcome and Potency results are on record in PubChem BioAssay (NCATS).

A short description of test [1]: qHTS assay for measurement of the activity of small molecule inhibitors on Zika virus induced Caspase-3 activity in human astrocytoma cells (AID 1224859). In a few lines:
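Human SNB-19 astrocytoma cells in RPMI 1640 with 10% FBS receive compound one hour ahead of Zika virus at 2 FFU/cell. After 6 h infection, caspase-3/7 activity is detected by Caspase-Glo luminescence.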

Test [2] can be described thus: qHTS assay to identify small molecule inhibitors of chordoma cells - UCH-1 (AID 1259355). Note: nearly all actives have a fitted effect of over 55% in size. Note: potency is the fitted concentration of half-maximal effect; series mostly up to about 46 µM. In a few lines:
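A 48hr growth-inhibition format: each drug tested at 15 concentrations together with added auranofin, camptothecin, doxorubicin, rubitecan and topotecan, with cell viability quantified as CellTiter-Glo luminescence.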

Test [3] in a line: qHTS assay to identify small molecule inhibitors of chordoma cells - UCH-2 (AID 1259356; note: potency is the fitted concentration of half-maximal effect). (In general: In qHTS, concentration-response curves come from the screen itself.)
Test [4] in a line: P-glycoprotein substrates identified in KB-8-5-11 adenocarcinoma cell line, qHTS therapeutic library screen (AID 1346987). Note: nearly all actives have a fitted effect of over 65% in size. Note: potency is the fitted concentration of half-maximal effect. In a few lines:
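Compounds are pinned in dose-response onto KB-8-5-11 cells (500 cells/well, colchicine-free medium) and left 72 h at 37 degree C. CellTiter-Glo luminescence then yields AC50 values.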

The nature of test [5]: NS1 protein of Zika virus - qHTS assay to identify small molecule inhibitors in human HEK 293 cells (AID 1347053). Note: series mostly up to about 46 µM; nearly all actives have a fitted effect of over 55% in size. In a few lines:
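TR-FRET signal from two anti-ZIKV NS1 antibodies quantified NS1 in HEK 293 cells 24 h after MR766 infection at MOI = 0.5; compounds were added 1 h before virus. Uninfected cells and infected cells defined the NS1 normalization range.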

Test [6] is described as follows: qHTS of pediatric cancer cell lines to identify multiple opportunities for drug repurposing: Primary screen for TC32 cells (AID 1347089). Note: nearly all actives have a fitted effect of over 60% in size. Note: potency is the fitted concentration of half-maximal effect. In a few lines: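 qHTS, TC32, 48 h drug treatment, CellTiter-Glo luminescence as a proxy for metabolically active cells; primary top concentration 46 µM (MIPE 11-pt, NPC 8-pt); confirmatory 11-pt.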
Test [7] is described as follows: qHTS of pediatric cancer cell lines to identify multiple opportunities for drug repurposing: Primary screen for DAOY cells (AID 1347090). Note: nearly all actives have a fitted effect of over 55% in size. Note: potency is the fitted concentration of half-maximal effect. In a few lines:
(§1)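 Eight- or eleven-point concentration series, 48 h treatment at 37 degrees C in growth media; readout CellTiter-Glo luminescence. Potency and efficacy were taken from the concentration-response curves.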

The nature of test [8]: qHTS of pediatric cancer cell lines to identify multiple opportunities for drug repurposing: Primary screen for A673 cells (AID 1347092). Note: nearly all actives have a fitted effect of over 45% in size. Note: potency is the fitted concentration of half-maximal effect. In a few lines:
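Luminescence from CellTiter-Glo, taken after 15 min at room temperature, served as the proxy for metabolically active cells following 48 h treatment. Both potency and efficacy were taken from curves fitted to the titration data.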

Test [9] is described as follows: qHTS of pediatric cancer cell lines to identify multiple opportunities for drug repurposing: Primary screen for BT-37 cells (AID 1347094). Note: series mostly up to about 57 µM. In a few lines:
(§2)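 Viability was measured as metabolically active cells after 48 hours of treatment, read by CellTiter-Glo luminescence. Compounds were tested at multiple final concentrations, giving concentration-response curves.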

Test [10] in a line: qHTS of pediatric cancer cell lines to identify multiple opportunities for drug repurposing: Primary screen for NB-EBc1 cells (AID 1347095). In a few lines: as §2
The nature of test [11]: qHTS of pediatric cancer cell lines to identify multiple opportunities for drug repurposing: Primary screen for SJ-GBM2 cells (AID 1347091). Note: potency is the fitted concentration of half-maximal effect. In a few lines:
as §1

Test [12] can be described thus: qHTS of pediatric cancer cell lines to identify multiple opportunities for drug repurposing: Primary screen for SK-N-MC cells (AID 1347093). Note: potency is the fitted concentration of half-maximal effect. In a few lines: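 Metabolically active cells were quantified by ATP-dependent luminescence (CellTiter-Glo, 15 min at room temperature) following 48 h treatment. Cells had been plated at 500-1,000 per well and settled for 5 h beforehand.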

Each structure is given as a SMILES string. Inconclusive results are not listed. Activity calls are given as the source filed them. Calls come from the whole dose curve; as a rule, active = well fitted curve in the direction sought with a large enough effect; inconclusive = small, poorly fitted or top-dose-only effect, or another doubt; inactive = no such curve, though single readings can be large; an effect the other way counts as inactive or inconclusive.

Consider `C[N+]12CCC(CC1)C(OC(=O)C(O)(c1ccccc1)c1ccccc1)C2` (stereo not drawn), for which the call in test [1] was inactive. Moreover, the Potency entry in test [2], in [3], in test [4], in test [5], in test [6] and in [7] was “inactive” each time. Also, the Potency result in test [8], in test [9] and in test [10] was “inactive” throughout.

On to `CCOC(=O)Nc1ccc2c(c1)N(C(=O)CCN1CCOCC1)c1ccccc1S2`, for which the result in test [1] was inactive. Besides, the Potency result in [2], in [3], in test [4], in test [5], in test [6] and in [11] was “inactive” throughout. For the same compound, the Potency result in [8], in test [12], in [9] and in test [10] was “inactive” throughout.

Take `CC(=O)Oc1ccc(C)cc1`: in test [1], the compound was classed as inactive. The Potency entry in test [2], in test [3], in test [4], in test [5], in test [6] and in [11] was “inactive” throughout. For the same compound, the Potency result in test [8], in [12], in test [9] and in test [10] was “inactive” in each case.

On to `c1ccc(CC2=NCCN2)cc1`, for which the compound was classed as inactive in test [1]. For the same compound, the Potency result in [2], in test [3], in test [4], in [5], in test [6] and in [7] was “inactive” throughout. Moreover, the Potency entry in test [8], in test [9] and in test [10] was “inactive” throughout.

As to `Cc1cc(CC(=O)O)c(C)n1-c1ccc(Cl)cc1`, the call in test [1] was inactive. In addition, the Potency entry in test [2], in test [3], in [4], in test [5], in test [6] and in test [8] was “inactive” each time. For the same compound, the Potency entry in test [9] and in test [10] was “inactive” in each case.

As for `CCCCNC(=O)NS(=O)(=O)c1ccc(N)cc1`, the result in test [1] was inactive. Moreover, the Potency result in test [2], in [3], in test [4], in test [5], in [6] and in test [8] was “inactive” throughout. For the same compound, the Potency entry in [12], in [9] and in test [10] was “inactive” in each case.

Turning to `COc1ccccc1N1CCN(CCCCNC(=O)c2ccc(-c3ccc(C(C)=O)cc3)cc2)CC1`, the compound was called inactive in [1]. Also, the Potency result in test [2], in test [3], in test [5], in test [6], in test [7] and in test [11] was “inactive” each time. The Potency entry in test [8], in test [12], in test [9] and in test [10] was “inactive” throughout.

`COc1ccc(C(=O)c2ccccc2O)c(O)c1`: the compound was classed as inactive in test [1]. Moreover, the Potency entry in [2], in [3], in test [5], in test [6], in test [7] and in [11] was “inactive” throughout. Further, the Potency result in [8], in test [12], in test [9] and in test [10] was “inactive” each time.

Consider `CO[C@H]1C=CO[C@@]2(C)Oc3c(C)c(O)c4c(O)c(c(/C=N/N5CCN(C)CC5)c(O)c4c3C2=O)NC(=O)/C(C)=C\C=C[C@H](C)[C@H](O)[C@@H](C)[C@@H](O)[C@@H](C)[C@H](OC(C)=O)[C@@H]1C`, for which, in test [1], the result was inactive. Besides, the Potency entry in test [2], in test [3], in test [5], in test [6], in [7] and in [11] was “inactive” in each case. Also, the Potency result in test [8], in test [9] and in [10] was “inactive” each time.

Take `CCc1oc2ccccc2c1C(=O)c1cc(Br)c(O)c(Br)c1`: in test [1], the call was inactive. Further, the Potency result in test [2], in test [3], in [4], in [5], in test [6] and in test [9] was “inactive” each time.

In the case of `O=C(Oc1cccc2cccnc12)c1ccccc1`, the result in [1] was inactive. The Potency result in test [2], in test [3], in [4], in [11] and in test [9] was “inactive” throughout. Further, the Potency in test [6] is 1670 nM (active); in test [8] it was 1 nM (active); in test [12], 9440 nM (active).

On to `Cc1ccc(-c2ncc(Cl)cc2-c2ccc(S(C)(=O)=O)cc2)cn1`, for which the call in test [1] was inactive. Further, the Potency entry in [2], in test [3], in test [5], in [6], in [7] and in test [11] was “inactive” in each case. The Potency result in test [8], in [12], in test [9] and in [10] was “inactive” in each case.

On to `COc1ccc(CN(CCN(C)C)c2ncccn2)cc1`, for which, in test [1], the result was inactive. In addition, the Potency result in [2], in [3], in test [5], in test [6], in [7] and in test [11] was “inactive” each time. For the same compound, the Potency result in [8], in test [12], in test [9] and in test [10] was “inactive” throughout.

With `CCCCOC(=O)CC(CC(=O)OCCCC)(OC(C)=O)C(=O)OCCCC`, the result in test [1] was inactive. In addition, the Potency result in test [2], in test [3], in test [5], in test [6], in test [7] and in test [11] was “inactive” in each case. The Potency result in test [8], in test [12], in [9] and in test [10] was “inactive” each time.

Consider `Clc1cccc(C(c2ccc3nc[nH]c3c2)n2ccnc2)c1` (stereo not drawn), for which the result in test [1] was inactive. In addition, the Potency entry in test [2], in [3], in test [5], in test [6], in test [7] and in test [11] was “inactive” each time. Besides, the Potency result in test [8], in test [12] and in [9] was “inactive” throughout.

Regarding `CCN(CC)CCOc1ccccc1C(=O)CCc1ccccc1`, the call in [1] was inactive. The Potency entry in [2], in [3], in test [5], in [6], in [7] and in test [11] was “inactive” throughout. The Potency result in test [8], in [12] and in [9] was “inactive” each time.

Turning to `O=C(O)P(=O)(O)O`, the compound was called inactive in [1]. Moreover, the Potency result in test [2], in test [3], in [5], in [6], in test [7] and in test [11] was “inactive” throughout. Besides, the Potency result in test [8], in test [9] and in test [10] was “inactive” throughout.

With `C[C@@]12C(=O)OC(=O)[C@]1(C)C1CCC2O1`, in test [1], the call was inactive. Moreover, the Potency in test [2] was 501 nM (active); in test [3], 698 nM (active); in test [4], 3120 nM (active); in test [6], 6640 nM (active); in test [7], 3350 nM (active); in [11], 2370 nM (active). Besides, the Potency in test [8] is 6680 nM (active); in test [12] it was 2370 nM (active).

On to `CCOC(=O)C(C#N)=C(c1ccccc1)c1ccccc1`, for which the call in test [1] was inactive. For the same compound, the Potency result in [2], in test [3], in [5], in test [6], in test [7] and in test [11] was “inactive” each time. The Potency result in test [8], in test [12], in test [9] and in [10] was “inactive” each time.

For the compound `O=C(NCCc1c[nH]c2ccccc12)c1cccnc1`, the call in test [1] was inactive. Also, the Potency entry in test [2], in test [3], in [4], in test [6], in test [7] and in [11] was “inactive” each time. For the same compound, the Potency entry in [8], in [12], in [9] and in [10] was “inactive” each time.

Consider `OC[C@H]1O[C@@H](Oc2ccc(O)cc2)[C@H](O)[C@@H](O)[C@@H]1O`, for which the compound was called inactive in test [1]. The Potency entry in [2], in test [3], in test [4], in test [5], in test [6] and in [8] was “inactive” throughout. Further, the Potency entry in [12], in test [9] and in test [10] was “inactive” in each case.
